Screening data deposited in PubChem by National Center for Advancing Translational Sciences (NCATS).
A selection: hits, their analogues and other compounds. The true share with any hit is near 9.4%.
SMN2 splice up – enhancers of SMN2 splice variant expression | AID 1458 | hit rate 2.8% among 210,000 | Potency, µM (doses to about 46.1 µM), for inactives: top-dose activity change, positive = activation, most hits filed as activators | HEK293 SMN2-luciferase splicing reporter, luminescence, 30-36 h; also: % of control where 0% means no effect; nearly all actives have a fitted effect of over 55% in size
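HEK293 cells carry an SMN2 […]–luciferase reporter in which exon 7 inclusion puts luciferase in frame. Cells were plated 10-12 h before compound addition, then incubated 30-36 h at 37C. ONE-Glo luminescence was read; sodium butyrate at 4.5 mM final served as control.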
Rab9 promoter act – activates the Rab9 promoter. Huh7 Rab9 promoter-luciferase reporter, luminescence, 24 h. AID 485297. Potency, µM (doses to about 9.22 µM), without a hit: at the top dose activation, negative = inhibition, usual class: activators. hit rate 2.8% among 320,000; also: % of control where 0% means no effect; nearly all actives have a fitted effect of over 60% in size
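Luminescence from Amplite-detected luciferase (10 minutes, ambient) reports Rab9 promoter activation. Before that, stable Rab9-luciferase Huh7 cells (1500/well, reduced-serum OP-MEM I plus 10% FBS) were exposed to compound for 24 hours at 37C.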
FLuc modulator – firefly luciferase modulation, counter-screen for miR-21 project. P08659. purified FLuc, Km substrates, luminescence inhibition. Potency, µM (titrated, usually from 57.5 µM), without a hit: at the highest dose activity change, negative = inhibition, most hits filed as inhibitors. hit rate 6.9% among 360,000;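 also: plate controls were vehicle for no effect and reference inhibitor for full effect; nearly all actives have a fitted effect of over 55% in size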
Target sequence (P08659 whole entry, looked up): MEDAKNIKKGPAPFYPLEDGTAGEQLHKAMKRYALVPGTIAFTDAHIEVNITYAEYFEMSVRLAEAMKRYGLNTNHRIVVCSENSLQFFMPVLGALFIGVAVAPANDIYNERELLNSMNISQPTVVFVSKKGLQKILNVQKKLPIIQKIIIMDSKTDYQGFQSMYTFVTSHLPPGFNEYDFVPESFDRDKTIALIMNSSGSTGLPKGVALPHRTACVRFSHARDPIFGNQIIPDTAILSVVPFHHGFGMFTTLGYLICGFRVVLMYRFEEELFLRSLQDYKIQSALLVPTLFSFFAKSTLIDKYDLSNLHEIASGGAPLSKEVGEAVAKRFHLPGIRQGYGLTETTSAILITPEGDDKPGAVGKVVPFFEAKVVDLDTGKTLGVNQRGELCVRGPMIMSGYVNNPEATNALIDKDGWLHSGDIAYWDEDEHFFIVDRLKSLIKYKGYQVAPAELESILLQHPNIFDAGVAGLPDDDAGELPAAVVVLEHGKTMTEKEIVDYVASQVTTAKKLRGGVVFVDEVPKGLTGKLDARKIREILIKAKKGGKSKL
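Purified P. pyralis luciferase, 10 nM final, with Km-level 10 uM D-luciferin and 10 uM ATP in 50 mM Tris acetate pH 7.5, 10 mM Mg acetate, 0.01% Tween-20, 0.05% BSA; 6-point qHTS titration about 60 µM downward; luminescence read.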
NPC1 promoter act – activates the NPC1 promoter | Potency, µM (top dose mostly 9.22 µM), for the others: at the top dose activation, usual class: activators | hit rate 2.4% among 320,000 | AID 485313 | Huh7 NPC1 promoter luciferase reporter, 24 h; also: % of control where 0% means no effect; nearly all actives have a fitted effect of over 60% in size
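Stable NPC1-promoter luciferase Huh7 line; cpd (DMSO) 24 h, 37 °C, 5% CO2; Amplite luciferase reagent 10 min RT; luminescence readout. qHTS format.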
ELG1 repair inh – ELG1-dependent DNA repair inhibition; HEK293T ELG1-luciferase reporter, luminescence, 16 h; DNA damage induced by 5-fluorouridine; Potency, µM (titrated, usually from 46.1 µM), inactives show at the highest dose activity change, negative = inhibition, usual class: inhibitors; hit rate 2.3% among 330,000; also: % is scaled to controls: 0 for no effect and ±100 for the full control effect; nearly all actives have a fitted effect of over 55% in size
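In this reporter screen, reduction of luminescence relative to DMSO vehicle indicated activity. Compounds and 5-fluorouridine were added together to 2,000 cells per well, incubated for 16 hr at 37 °C, then developed with ONE-Glo.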
ELG1 genotox – induces genotoxicity in HEK293T cells with luciferase-tagged ELG1 | HEK293T ELG1-luciferase reporter, luminescence, 16 h | Potency, µM (titrated, usually from 46 µM), inactives show at the top dose activity change, positive = activation, actives largely listed as activators | hit rate 1.3% among 330,000 | AID 504466; also: % of control where 0% means no effect; nearly all actives have a fitted effect of over 60% in size
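Genotoxicity was scored as increased ELG1-luciferase reporter signal, measured by ONE-Glo luminescence (30 min, room temperature). Compound or vehicle exposure of the HEK293T reporter cells lasted 16 hr at 37°C.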
* hit, by the source's call; ? = inconclusive; . = no result given; [ ] = dose if it differs, or a comment. Calls follow the shape of the dose curve; as a rule, active = well fitted curve in the direction sought with a large enough effect; inconclusive = small, poorly fitted or top-dose-only effect, or another doubt; inactive = no such curve, though single readings can be large; an effect the other way counts as inactive or inconclusive. Potency is read from the fitted curve at half-maximal effect.

SMILES | SMN2 splice up | Rab9 promoter act | FLuc modulator | NPC1 promoter act | ELG1 repair inh | ELG1 genotox
O=S1(=O)C=C(Sc2nc3ccccc3s2)c2ccccc21 | -108% | -34% | 2.7µM* | -33% | ? | -45%
Cc1ccc(S(=O)(=O)Nc2ccc3nc(-c4cccn4C)[nH]c3c2)cc1 | 8.9µM* | -1% | -16% | 6% | 11% | 0%
CCOC(=O)c1c(CN2CCOCC2)n(-c2ccccc2)c2cc(Br)c(OC)cc12 | -26% | -3% | 1% | -4% | ? | -12%
O=[N+]([O-])c1cc(-c2nc(-c3ccco3)no2)ccc1NCc1ccccc1 | . | . | 15µM* | . | . | .
COc1ccccc1C(=O)Nc1nc2ccc(S(C)(=O)=O)cc2s1 | 1% | ? | ? | 27% | 6% | 10%
O=C(Cn1c(-c2cccs2)cc2ccccc21)NCCCN1CCN(c2ccccc2F)CC1 | . | . | 3% | . | . | .
O=c1c2c3c(sc2n(Cc2ccc(F)cc2Cl)c(=O)n1-c1ccc(Cl)cc1)CCC3 | . | . | 0% | . | . | .
COC(=O)c1ccc(NC(=O)c2ccc3c(c2)OCO3)cc1 | ? | ? | ? | 2.8µM* | ? | 6.5µM*
C=C1CC[C@H](O)C/C1=C/C=C1\CCC[C@]2(C)[C@H]1CC[C@H]2[C@@H](C)/C=C\[C@@H](C)C(C)C | 0%[20.6 µM] | . | . | . | . | .
COc1ccc2nc(SCC(=O)N3CC(=O)Nc4ccccc43)c(C#N)cc2c1 | 11% | -12% | ? | -8% | 16µM* | -9%
O/N=C/c1nc2cc(Cl)ccc2o1 | 19% | 4% | -10% | 8% | 25% | 3%
COc1ccc(N(CC(=O)Nc2ccc(Cc3ccncc3)cc2)S(=O)(=O)c2ccccc2)cc1 | . | 2% | 2% | -1% | -30% | -10%
Cc1cc(C)cc(NC(=O)Cn2cc(S(=O)(=O)NC(C)(C)C)c(S(=O)(=O)NC(C)(C)C)c2)c1 | . | . | -1% | . | . | .
CCOC(=O)Cc1csc(NC(=O)c2sc3nc4c(C)cc(C)cc4cc3c2N)n1 | 22µM* | 22% | ? | 18% | 21% | ?
COc1cc(C)ccc1OCC(=O)NC1CCCCCC1 | . | ? | 17µM* | ? | ? | ?
Cc1ccc(NC(=O)n2ccc(-c3ccc(-n4ccnc4)cc3)n2)cc1 | 13µM* | 4µM* | ? | ? | ? | 19%
O=C(COC(=O)COc1ccc(Cl)cc1Br)NCc1cccs1 | -4% | 9% | ? | -7% | 17% | 0%
C=CCOc1ccc(/C=C2\SC(N)=NC2=O)cc1OC | . | -11% | 11µM* | -2% | ? | ?
O=c1oc2ccccc2cc1-c1cn2ccccc2n1 | . | ? | 0.095µM* | 0.11µM* | ? | ?
COc1ccc(NC(=O)N(Cc2ccco2)C2CCN(C(C)=O)CC2)c(OC)c1 | . | . | -4% | . | . | .
CCOC(=O)N/N=C/C=C/c1ccccc1 | 11µM* | ? | ? | ? | ? | ?
Cc1ccc(C)c(CN2C(=O)c3ccccc3S(=O)(=O)c3ccc(C(=O)N4CCN(c5ccccc5F)CC4)cc32)c1 | -18% | . | -1% | . | . | .
CCc1ccc(C(=O)Nc2nnn(CC)n2)cc1 | 0.5µM* | 0.5µM* | 4.3µM* | 2µM* | ? | 1.6µM*
O=C(CCl)N(c1ccc(Cl)cc1)c1c[nH]c2ccccc12 | -19% | -53% | -1% | -39% | 26µM* | ?
O=C1CC2C(CC(OC(=O)c3ccc(-c4ccccc4)cc3)C2CO)O1 (centres undefined) | ? | ? | 12µM* | 16% | ? | ?
SMILES | SMN2 splice up | Rab9 promoter act | FLuc modulator | NPC1 promoter act | ELG1 repair inh | ELG1 genotox
O=C(NNc1nc2ccccc2s1)C1CC1 | 7% | 1% | -14% | 3% | 18% | 2%
S=c1nc(-c2ccc(Br)cc2)oc2c1CCCC2 | 0% | ? | ? | 29% | ? | ?
O=C(NCc1ccccc1F)c1ccc(CSc2nc3cccnc3n2Cc2ccccc2)cc1 | . | . | -1% | . | . | .
CCOc1cc(CN2CCN(S(=O)(=O)c3ccc(C)cc3)CC2)ccc1OC | -24% | . | 1% | . | . | .
CCc1ccc(OCC(=O)Nc2ccc3oc(-c4ccc(OC)cc4)nc3c2)cc1 | 12% | . | 0% | . | . | .
Cc1cc(Cl)c(S(=O)(=O)N2CCCC2)cc1OCC(=O)NC1CCCCC1 | -77% | -10% | 0% | 0% | 13µM* | -5%
CCOCCCN1C(=O)CN(C2CCCCCC2)C(=O)C1c1ccc(OC(C)C)c(OC)c1 (centres undefined) | . | . | -2% | . | . | .
COc1ccc(/C=N/NC(=O)CNC(=O)c2cccs2)cc1 | 11% | 18% | 15µM* | -5% | 24% | 14%
Cc1ccc(CCNC(=O)CCSCc2ccccc2F)cc1 | . | . | -14% | . | . | .
NC(=O)c1nnn(-c2cccc(C(F)(F)F)c2)c1-c1ccccc1 | . | -2% | 2% | -5% | -2% | 1%
Cc1ccc2oc(-c3ccccc3)c(C(=O)O)c(=O)c2c1 | ? | ? | 21µM* | 3.5µM* | ? | ?
Cc1nn(-c2ccccc2)c(C)c1/C=N/NC(=O)CSc1nc2ccccc2c(=O)n1-c1ccc(Br)cc1 | -18% | 1% | 0% | -3% | -19% | 0%
C=CC1=C2C=C(C3CC3)N(Cc3ccccc3)C=C2C(=O)C(C)(OC(=O)c2ccco2)C1=O (centres undefined) | -7%[9.22 µM] | . | . | . | . | .
Cc1nnc(NC(=O)CSCc2cc(=O)c3ccc(C)c(C)c3[nH]2)s1 | . | . | 6% | . | . | .
Cc1ccc2c(c1)sc(-c1ccc(N(C)C)cc1)[n+]2C | . | -39% | 12µM* | -31% | ? | 2%
CC(=O)Nc1cccc(/C(C)=N/NC(=O)c2ccc(O)cc2)c1 | 8% | 2% | ? | 4% | 5% | 0%
COc1cccc(-c2nc(CS(=O)(=O)CC(=O)Nc3c(C)cc(C)cc3C)c(C)o2)c1 | 1% | . | -9% | . | . | .
Cc1ccc(S(=O)(=O)N2CCN(S(=O)(=O)N3CCC(C)CC3)CC2)c(C)c1 | . | 0% | -1% | 2% | -1% | -1%
Cc1ncoc1C(=O)Nc1ccc2c(c1)OCCO2 | 16µM* | 2.5µM* | 12µM* | 3.2µM* | ? | ?
